We go through 40 compounds from PubChem BioAssay (Tox21).

A number with no mark means an inactive call. The source made the active and inactive calls. The call rests on the fitted dose curve; in most records, active means well fitted curve in the direction sought with a large enough effect in the repeat runs; inconclusive means weak or mixed curves; inactive means flat fitted curve, though single readings scatter.
On the % scale 0 is the no-effect control and ±100 the full control effect.

The experiment can be described thus: qHTS assay to test for compound auto fluorescence at 590 nm (red) in HepG2 cell free culture (AID 720684). Particulars: cell-free medium autofluorescence, red 540/590 nm; series mostly up to 91.3 µM. The source says:
U.S. Tox21 Program National Center for Advancing Translational Sciences [NCATS] NIH Chemical Genomics Center [NCGC] U.S. Environmental Protection Agency [EPA] National Institutes of Environmental Health Sciences [NIEHS] National Toxicology Program [NTP] U.S. Food and Drug Administration [FDA] Tox21 Assay Overview: Compound auto fluorescence often interferes with screening of the compound library against various biological targets and signaling pathways. Some of these compounds may have fluorophoric properties. Such properties may interfere with the assay outputs resulting in false positives and/or negatives. To decrease such complications and ensure the compound activities are relevant in terms of biological response, the Tox21 10K compound library was screened for auto fluorescence. From the fluorophores used as reporter signals in our screening assays, the auto fluorescence equivalencies of compounds against three fluorophores have been evaluated: Triamterene, Fluorescein and Rose Bengal sodium for blue, green and red fluorescence, respectively. The fluorescence intensities were measured using Excitation/Emission wavelengths at 405/460nm, 485/535nm and 540/590nm for blue, green and red labels, respectively. This assay includes the red fluorescence data.
Tox21 Assay Protocol Summary: 5 uL of culture medium (MEM containing 10% FBS) per well was dispensed into black wall/clear bottom 1536-well plates using a Multidrop Combi Dispenser (ThermoFisher Scientific, Waltham, MA). After 23 nL compound or DMSO vehicle was transferred into assay plate by a pintool work station (Kalypsys, San Diego, CA), fluorescence intensities in the assay plates were measured by an Envision (PerkinElmer, Shelton, CT) plate reader using three labels for measuring blue, green and red fluorescence at […] 460, 535 and 590nm respectively.
Consider `CCN[C@@H]1C[C@H](N)[C@@H](OC2OC(CN)=CCC2N)[C@H](O)[C@H]1O[C@H]1OC[C@](C)(O)[C@H](NC)[C@H]1O` (stereo not given in full), for which the call was inactive.
On to `CC(=O)C1CCCCC1=O` (stereo not given), for which the compound was called inactive.
On the same count and under the same terms, the value for `CCOC(=O)c1cnc2c(cnn2CC)c1NN=C(C)C` was “inactive”; that for `CC1=NN(c2cccc(S(=O)(=O)O)c2)C(=O)C1` was “inactive”.
The same measure, in the same setting: as for `C=CC(=O)OCCCl`, the entry is “inactive”.
The same measure, in the same setting: the value for `CCCOC(=O)CC` was “inactive”; that for `CCN1C=CN(C)C1C` (stereo not given) was “inactive”.
`O=C(O)Cc1csc(-c2ccc(Cl)cc2)n1`: the compound was called inactive.
Same read-out and setting: the value for `O=C(O)CNC(=O)c1ccc(CO)o1` was “inactive”; that for `CN1CC(=O)N/C1=N/C(=O)Nc1cccc(Cl)c1` was “inactive”; that for `CC1OC1C1CCC2(C)OC2C1` (stereo not given) was “inactive”.
On the same count and under the same terms, the value for `CCC(C(=O)NC(=O)NC(C)=O)c1ccccc1` (stereo not given) was “inactive”.
The same measure, in the same setting: the value for `OCCc1ccccn1` was “inactive”.
In the case of `CCN(Cc1ccccc1)c1ccccc1`, the outcome was inactive.
On the same count and under the same terms, the value for `Cc1ccc(C(=O)Nc2ccc(S(=O)(=O)O)c3cc(S(=O)(=O)O)cc(S(=O)(=O)O)c23)cc1NC(=O)c1cccc(NC(=O)Nc2cccc(C(=O)Nc3cc(C(=O)Nc4ccc(S(=O)(=O)O)c5cc(S(=O)(=O)O)cc(S(=O)(=O)O)c45)ccc3C)c2)c1` was “inactive”.
Regarding `NCCCC[C@H](N[C@@H](CCc1ccccc1)C(=O)O)C(=O)N1CCC[C@H]1C(=O)O`, the fluorescence, % of Rose Bengal was -0.221% [at 18.6 µM].
Regarding `O=CN(CCO)CCO`, the compound was classed as inactive.
As for `CCN[C@H]1C[C@H](C)S(=O)(=O)c2sc(S(N)(=O)=O)cc21`, the compound was classed as inactive.
In the case of `Cc1ncc([C@@H](CCCCCCc2ccc3c(n2)NCCC3)CC(=O)O)cn1`, the compound was classed as inactive.
Same read-out and setting: as for `CCOC(=O)C1=NOC(c2ccccc2)(c2ccccc2)C1`, the entry is “inactive”; as for `CC1(C)[C@@H]2CC[C@@]1(C)[C@H](O)C2`, “inactive”; as for `CC(C)C(=O)OC(=O)C(C)C`, “inactive”.
`Cc1ccc(C(=O)c2ccc(CC(=O)O)n2C)cc1`: the fluorescence, % of Rose Bengal is 0.0726% [at 18.6 µM].
With `CC(C#N)(CCC(=O)O)N=NC(C)(C#N)CCC(=O)O` (stereo not given), the call was inactive.
Still for that read-out and setting: the value for `CCCCCCC#CC(=O)OC` was “inactive”; that for `CCOC(=O)c1ccccc1` was “inactive”; that for `COc1ccnc(CS(=O)c2nc3cc(OC(F)F)ccc3[nH]2)c1OC` (stereo not given) was “inactive”.
The same measure, in the same setting: the value for `CCN(CC#N)c1cccc(C)c1` was “inactive”.
On the same count and under the same terms, the value for `CC1=CC(=O)[C@H]2C[C@@H]1C2(C)C` was “inactive”.
Take `Nc1ccccn1`: the outcome was inactive.
Consider `COC(=O)C1=C(C)NC(C)=C(C(=O)OC(C)C)C1c1cccc2nonc12` (stereo not given), for which the fluorescence, % of Rose Bengal is -0.0514% [at 18.6 µM].
For `CC12CCC(C(=O)C1=O)C2(C)C` (stereo not given), the call was inactive.
Take `CO/N=C(\C(=O)N[C@@H]1C(=O)N2C(C(=O)O)=C(CSc3nc(=O)c(O)nn3C)CS[C@H]12)c1csc(N)n1`: the outcome was inactive.
Still for that read-out and setting: the value for `CC(C)(N)C#N` was “inactive”; that for `CCCC[N+](C)(CCCC)CCCC` was “inactive”.
Take `CCO[Si](OCC)(OCC)c1ccccc1`: the outcome was inactive.
Take `CC(=O)O[C@@]12CO[C@@H]1C[C@H](O)[C@@]1(C)C(=O)[C@H](O)C3=C(C)[C@@H](OC(=O)[C@H](O)[C@@H](NC(=O)OC(C)(C)C)c4ccccc4)C[C@@](O)([C@@H](OC(=O)c4ccccc4)[C@H]21)C3(C)C`: the call was inactive.
Regarding `CCCCN(CCC(=O)OCC)C(C)=O`, the compound was classed as inactive.
Consider `Cc1c(N)c(=O)n(-c2ccccc2)n1C`, for which the fluorescence, % of Rose Bengal was 0.0086% [at 18.6 µM].
As for `CCCCCCCCCC[N+](C)(C)[O-]`, the outcome was inactive.
